# SIAE primary: human SIAE inhibitors, primary screen, biochemical, fluorescence polarization, FP-Rh probe, 1536-well HTS; Sialate O-acetylesterase (Homo sapiens), Q9HAT2; SIAE FP-Rh probe binding; inhibition, % at 9.66 µM; 370,000 tested, 0.69% active;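 active means inhibition above a cutoff: mean of compounds within the control limits plus 3 SD of those, cut at about 17% in these data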;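 further: 0% = plate median of compound wells and 100% = probe without SIAE protein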
# PRMT1 inh: PRMT1 methyltransferase inhibitors, primary screen, biochemical, fluorescence polarization; Protein arginine N-methyltransferase 1 (Homo sapiens), Q99873; recombinant PRMT1, activity-based probe fluorescence polarization; inhibition, % at 2.79 µM; 370,000 tested, 1.3% active; AID 652257, 2013;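 active means inhibition above about 21% made by adding two undisclosed values, limit read from the data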
# Target sequence (Q99873 whole entry, looked up): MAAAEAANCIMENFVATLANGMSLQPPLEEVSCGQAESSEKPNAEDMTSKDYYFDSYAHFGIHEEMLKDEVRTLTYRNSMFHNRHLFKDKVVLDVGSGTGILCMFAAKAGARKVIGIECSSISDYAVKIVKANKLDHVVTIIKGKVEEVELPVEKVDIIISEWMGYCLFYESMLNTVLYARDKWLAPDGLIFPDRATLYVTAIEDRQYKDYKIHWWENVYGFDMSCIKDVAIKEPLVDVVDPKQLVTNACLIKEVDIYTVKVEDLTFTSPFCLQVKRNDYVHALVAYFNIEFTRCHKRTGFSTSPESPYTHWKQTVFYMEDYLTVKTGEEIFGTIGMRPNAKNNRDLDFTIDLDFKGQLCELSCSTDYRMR
# PAD4 FP inh: human PAD4 inhibitors, primary screen, biochemical, fluorescence polarization, 1536-well format; Protein-arginine deiminase type-4 (Homo sapiens), Q9UM07; recombinant PAD4, RCA probe fluorescence polarization; inhibition, % at 6.36 µM; 330,000 tested, 0.41% active; AID 485272, 2010;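 active means percent inhibition above a cutoff equal to the mean of all tested compounds plus 3 SD, cut at about 15% in these data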;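 further: 0% = PAD4 with RCA probe and DMSO and 100% = probe without PAD4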
# TCR-CD3 inh: inhibitors of human TCR-CD3 interaction, primary screen, biochemical, fluorescence, TAMRA-labeled TCR probe. T-cell receptor (TCR). inhibition, % at 9.4 µM. 360,000 tested, 0.37% active. AID 651800, 2012;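 further: recombinant mutant TCR 2C K166C tagged with TAMRA read by polarization; 0% = receptor in buffer alone and 100% = receptor with positive control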
# PME-1 primary: PME-1 inhibitors via competitive probe labeling, primary screen, biochemical, fluorescence polarization, FP-Rh probe, HTS | recombinant PME-1 | inhibition, % at 5.9 µM | 320,000 tested, 0.53% active;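 active means inhibition above the campaign mean of all compounds plus 3 SD, cut at about 26% in these data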;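 further: competitive labeling of PME-1 active site by serine hydrolase directed probe; 0% = PME-1 with DMSO and 100% = wells lacking PME-1 enzyme; inhibitors block probe labeling so polarization falls and inhibition rises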
# Fam108B inh: mouse Fam108B serine hydrolase inhibitors, primary screen, counter-screen for RBBP9 inhibitor project, biochemical, fluorescence polarization | 300,000 tested, 0.33% active | AID 1947, 2009 | inhibition, % at 9.51 µM | recombinant Fam108B, FP-Rh probe fluorescence polarization;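 active means inhibition above the screen mean inhibition plus 3 SD, computed separately per campaign, cut at about 18% in these data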;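 further: inhibitors lower polarization as less probe binds the enzyme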
# PAD4 confirm: human PAD4 inhibitors, confirmation, biochemical, fluorescence polarization | AID 488796, 2010 | shares compounds with PAD4 FP inh | recombinant PAD4, RCA probe fluorescence polarization | inhibition, % at 6.36 µM | 1,200 tested, 28% active;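 active means mean inhibition across replicates above the hit cutoff set by the earlier primary screen, cut at about 15% in these data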;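 further: inhibitors block active-site labeling by the probe so polarization falls; 0% = PAD4 with probe and DMSO and 100% = probe without PAD4 enzyme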
# BSA probe FL: compounds interfering with TAMRA-BSA probe, counter-screen for TCR-CD3 interaction inhibitor project, biochemical, fluorescence, TAMRA-labeled BSA | shares compounds with TCR-CD3 inh | inhibition, % at 9.4 µM | AID 652035, 2013 | TAMRA-labeled BSA probe fluorescence counterscreen | 1,200 tested, 10% active; in the data active means inhibition above about 23%;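 further: 0% = buffer low control and 100% = reference high control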
# TCR-CD3 inh conf: TCR-CD3 interaction inhibitors, retest, confirmation, biochemical, fluorescence, TAMRA-labeled TCR probe. TAMRA-labeled TCR probe fluorescence binding assay. inhibition, % at 9.4 µM. shares compounds with TCR-CD3 inh. AID 652036, 2013. 1,200 tested, 48% active
# * = called active by the depositor; nt = no result given. This is a sample that favours compounds with a hit; in the whole collection about 2.6% have one here. Unless noted, no stated cut-off is given here; in the data, active means inhibition above about 19%; inactive means the rest.
SMILES,SIAE primary,PRMT1 inh,PAD4 FP inh,TCR-CD3 inh,PME-1 primary,Fam108B inh,PAD4 confirm,others
CCOc1cccc(OCC)c2c(C)[n+](CC3CCCO3)c(C)c1-2 (stereo not given),nt,nt,14.8*,nt,4.8,4.6,-5.7,
CN(C)c1ccc(/C=C/C=C/c2sc3ccccc3[n+]2C)cc1,-35.9,-0.4,-6.7,-20.0,-39.7,-14.7,nt,
COc1ccc(CCNCC2CCCO2)cc1 (stereo not given),2.1,2.3,-3.6,12.0,0.7,1.5,nt,
CC/C(=N\NC(=O)c1ccccc1Cl)c1c(O)n(C2CCCCC2)c(=O)[nH]c1=O,0.5,19.1,-3.1,20.6*,-1.4,1.7,nt,BSA probe FL=-4.6;TCR-CD3 inh conf=17.5
O=C(NCCN1CCC2(CC1)C(=O)NCN2c1ccccc1)c1ccc(OC(F)(F)F)cc1,0.3,8.6,nt,-5.2,nt,nt,nt,
CCCCCn1c(N)c(C(=O)NCc2cccs2)c2nc3ccccc3nc21,-5.3,-3.2,65.0*,0.2,9.6,4.9,-12.3,
CN1CC[C@@H]2CN[C@H](c3ccccc3Br)C[C@@H]21,6.9,-1.1,nt,6.9,nt,nt,nt,
C[CH2][Hg][S]c1ccccc1C(=O)O,8.8,83.7*,37.7*,-0.7,-9.7,-4.3,50.1*,
CCOc1ccccc1-n1c(O)c(C=Nc2ccc(N(CC)CC)cc2)c(=O)[nH]c1=O,11.3,16.7,37.6*,23.6*,4.7,-0.5,3.0,BSA probe FL=2.0;TCR-CD3 inh conf=0.7
O=C(CN1C(=O)CN=C(c2ccccc2)c2cc(Cl)ccc21)NC1CCCCC1,0.2,3.1,nt,nt,nt,nt,nt,
COc1ccc2nc(-c3ccc(CN4CCC(n5nnc6ccccc65)CC4)cc3)c(-c3ccccc3)nc2c1,-10.3,4.0,nt,-8.2,nt,nt,nt,
O=C(NCCN1CCC2(CC1)C(=O)NCN2c1ccccc1)c1ccc(F)cc1F,6.2,0.7,nt,-2.9,nt,nt,nt,
COc1ccccc1/C=N/N=C(/N)N[N+](=O)[O-],-0.6,-0.8,15.6*,1.0,-3.9,2.4,5.4,
N/C(=N\N=C\c1ccc(O)cc1O)N[N+](=O)[O-],3.1,2.5,-0.6,0.4,3.1,2.0,nt,
CC(C)CCn1c(N)c(C(=O)OCC2CCCO2)c2nc3ccccc3nc21 (stereo not given),1.1,-0.8,72.3*,-8.1,5.7,2.5,-21.2,
CCCCn1c(N)c(C(=O)OCC2CCCO2)c2nc3ccccc3nc21 (stereo not given),nt,nt,69.4*,nt,4.5,10.0,-10.3,
CCCCCn1c(N)c(C(=O)NCCN2CCOCC2)c2nc3ccccc3nc21,-0.2,-0.2,-3.0,1.8,10.3,8.1,nt,
Cc1ccc(C(=O)NCCN2CCC3(CC2)C(=O)NCN3c2ccccc2)cc1,6.9,-3.1,nt,-1.8,nt,nt,nt,
CCCCn1c(NS(=O)(=O)c2ccc(C)cc2)c(C(=O)OCC)c2nc3ccccc3nc21,2.6,2.4,66.2*,5.9,5.4,2.6,-2.6,
CCCCn1c(N)c(C(=O)OCCOC)c2nc3ccccc3nc21,6.4,0.3,-5.0,6.5,7.7,-0.7,nt,
O=C(N/N=C/c1c(O)n(CCc2ccccc2)c(=O)[nH]c1=O)c1ccccc1O,6.9,4.2,-1.5,23.0*,7.0,10.1,nt,BSA probe FL=-4.5;TCR-CD3 inh conf=27.5*
C[n+]1c(-c2ccccc2)sc2ccccc21,-7.3,34.8*,14.8*,7.3,3.2,-0.5,6.2,
